From PubChem BioAssay (EPA / NIEHS)
Active and inactive are the calls of the source. Rule for the calls: active = hit-call score of the fitted dose curve at least 0.9, where 1 is the maximum; inactive = score below 0.9.

These molecules were tested against Heat shock factor protein 1 (Homo sapiens) (UniProt Q00613) (assay: ATG_HSE_CIS: Attagene CIS-FACTORIAL HepG2 Assay for human Heat Shock Transcription Factor 1 (HSE) (AID 2282953)). Conditions: HepG2 HSE cis-reporter, Attagene RNA transcription; actives raise or lower the signal.
Heat shock factor protein 1 (Homo sapiens), sequence (Q00613 whole entry, looked up): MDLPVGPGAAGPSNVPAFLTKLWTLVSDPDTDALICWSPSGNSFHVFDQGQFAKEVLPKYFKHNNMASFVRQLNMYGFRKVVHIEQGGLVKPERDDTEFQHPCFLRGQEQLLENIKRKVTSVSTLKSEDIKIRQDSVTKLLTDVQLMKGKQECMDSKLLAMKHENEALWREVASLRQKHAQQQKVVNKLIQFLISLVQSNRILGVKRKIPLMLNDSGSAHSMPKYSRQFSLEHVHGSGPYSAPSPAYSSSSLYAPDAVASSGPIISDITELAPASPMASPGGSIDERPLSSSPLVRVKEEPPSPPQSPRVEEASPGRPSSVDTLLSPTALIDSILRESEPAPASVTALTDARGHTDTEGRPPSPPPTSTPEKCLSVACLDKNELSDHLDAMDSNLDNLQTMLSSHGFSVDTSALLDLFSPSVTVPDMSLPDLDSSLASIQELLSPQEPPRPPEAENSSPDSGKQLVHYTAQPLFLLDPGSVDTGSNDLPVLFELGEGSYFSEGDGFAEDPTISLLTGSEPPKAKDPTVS
Protocol: ATG_CIS is a cell-based, multiplexed-readout assay that uses HepG2, a human liver cell line, with measurements taken at 24 hours after chemical dosing in a 24-well plate.ATG_HSE_CIS is one of 52 assay component(s) measured or calculated from the ATG_CIS assay. It is designed to make measurements of mRNA induction, a form of inducible reporter, as detected with fluorescence intensity signals by Reverse transcription polymerase chain reaction (RT-PCR) and Capillary electrophoresis technology.Data from the assay component ATG_HSE_CIS was analyzed into 1 assay endpoint. This assay endpoint, ATG_HSE_CIS, was analyzed with bidirectional fitting relative to DMSO as the negative control and baseline of activity. Using a type of inducible reporter, measures of mRNA for gain or loss-of-signal activity can be used to understand the reporter gene at the transcription factor-level as they relate to the gene HSF1. Furthermore, this assay endpoint can be referred to as a primary readout, because this assay has produced multiple assay endpoints where this one serves a reporter gene function. To generalize the intended target to other relatable targets, this assay endpoint is annotated to the dna binding intended target family, where the subfamily is heat shock protein.
Human liver HepG2 cells are transiently transfected with multiple reporter transcription units (MRTUs) in 6-well plates using FuGene 6 reagent (Roche; 3 ml FuGene/1 mg DNA). The MRTU constructs are regulated by a cis-regulating element (promoter). […] A major difference between the CIS and TRANS system is that in CIS activities of endogenous TFs are measured, whereas the TRANS assay evaluates changes in activities of exogenous, chimeric NR-Gal4 proteins. […] At the end of 24 hour incubation, total RNA was isolated using TriZol reagent (Invitrogen). The isolated RNA is then reverse-transcribed using oligo(dT) primer and Mo-MLV reverse transcriptase (Invitrogen) with DNAse I (Ambion) treatment for 30 min. The one-tenth of the produced cDNA was amplified by PCR using Taq DNA polymerase (Invitrogen) and two reporter sequence-specific primers. The PCR products were fluorescently labeled by primer extension with 6-arboxyfluorescein (6-FAM) 5'-labeled reporter sequence-specific primer (2 min at 95 C, 20 s at 68 C and 10 min at 72 C) and these products were digested with 5U of HpaI (New England Biolabs) for 2h at 37 C. The fragments were purified using Qiaquick PCR columns (Qiagen), analyzed on an ABI 3130xL genetic analyzer (Applied Biosystems) with peak positions identified by using a set of X-rhodamine (ROX)-labeled MapMarker1000 molecular weight standards (BioVentures). The raw capillary electrophoresis data was processed using Attagraph software (Attagene).

Structure (SMILES)	outcome	AC50
O=C(c1ccccc1)C(O)c1ccccc1 (stereo not given)	inactive	
COC(=O)c1ccc(OC)cc1	inactive	
CC(C)CCCCCCc1ccc(OCCOCCO)cc1	inactive	
CCCCCC(C)=O	inactive	
COc1cccc(OC)c1O	inactive	
CCC1CCCCC1	inactive	
OCCOCCN1CCN(C2=Nc3ccccc3Sc3ccccc32)CC1	inactive	
c1ccc2cc(Nc3ccc(Nc4ccc5ccccc5c4)cc3)ccc2c1	inactive	
CCCCCCOC(=O)C(C)C	inactive	
OCC#CCO	inactive	
CCOC(=O)C1OC1c1ccccc1 (stereo not given)	inactive	
CCCCOCC	inactive	
C=C(C)CNCC	inactive	
CCC1(c2ccccc2)C(=O)NCNC1=O	inactive	
OCCc1ccccc1	inactive	
CC(O)C1CCCCC1 (stereo not given)	inactive	
Cc1ccc2c(c1)C(=O)OC2=O	inactive	
CCCCCCCCCCCCCCCC(=O)OC/C=C(C)/C=C/C=C(C)/C=C/C1=C(C)CCCC1(C)C	inactive	
CCCCCCOCCOCCO	inactive	
CCCCCC(C=O)=Cc1ccccc1		173 µM (active)

Structure (SMILES)	outcome	AC50
C=CC(=C)CCCC(C)(C)OC(C)=O	inactive	
COC(=O)c1cccnc1	inactive	
CN(C)CCOC(C)(c1ccccc1)c1ccccn1 (stereo not given)	inactive	
CC/C=C\CCOC(=O)CC	inactive	
CC(=O)O[C@@H]1C[C@@H]2CC[C@@]1(C)C2(C)C	inactive	
C=C(C)[C@@H]1CC=C(C)C(=O)C1	inactive	
C=CCN(CC=C)CC=C	inactive	
COc1cc(Cl)c(OC)cc1N	inactive	
ClC(c1ccccc1)(c1ccccc1)c1ccccc1	inactive	
COC(C)(C)CC(C)=O	inactive	
CCC(Cl)C(Cl)C(Cl)CC(Cl)C(Cl)C(C)Cl (stereo not given)	inactive	
CC(C)(C)CC(C)(C)c1ccc(OCCOCC[N+](C)(C)Cc2ccccc2)cc1	inactive	
CC(C)C(OC(=O)c1ccccc1)C(C)(C)COC(=O)c1ccccc1 (stereo not given)	inactive	
N#Cc1cscn1	inactive	
CCCCC(CC)COC(C)=O (stereo not given)	inactive	
CCCCCCC(CO)CCCC (stereo not given)	inactive	
O=C(O)CCCCCCCCCCCC(=O)O	inactive	
CC(C)NCC(O)COc1ccc(CC(N)=O)cc1 (stereo not given)	inactive	
O=[N+]([O-])c1cccc(Cl)c1	inactive	
CCCCCC(=O)CC	inactive	
